POLH inh: DNA polymerase eta (human) inhibition; Q9Y253; 390,000 compounds, 1.2% hits; recombinant Pol eta, fluorescent DNA replication assay; Potency, µM (top dose mostly 114 µM), without a hit: at the highest dose activity change, negative = inhibition, usual class: inhibitors; also: % is scaled to controls: 0 for no effect and ±100 for the full control effect
Target sequence (Q9Y253 whole entry, looked up): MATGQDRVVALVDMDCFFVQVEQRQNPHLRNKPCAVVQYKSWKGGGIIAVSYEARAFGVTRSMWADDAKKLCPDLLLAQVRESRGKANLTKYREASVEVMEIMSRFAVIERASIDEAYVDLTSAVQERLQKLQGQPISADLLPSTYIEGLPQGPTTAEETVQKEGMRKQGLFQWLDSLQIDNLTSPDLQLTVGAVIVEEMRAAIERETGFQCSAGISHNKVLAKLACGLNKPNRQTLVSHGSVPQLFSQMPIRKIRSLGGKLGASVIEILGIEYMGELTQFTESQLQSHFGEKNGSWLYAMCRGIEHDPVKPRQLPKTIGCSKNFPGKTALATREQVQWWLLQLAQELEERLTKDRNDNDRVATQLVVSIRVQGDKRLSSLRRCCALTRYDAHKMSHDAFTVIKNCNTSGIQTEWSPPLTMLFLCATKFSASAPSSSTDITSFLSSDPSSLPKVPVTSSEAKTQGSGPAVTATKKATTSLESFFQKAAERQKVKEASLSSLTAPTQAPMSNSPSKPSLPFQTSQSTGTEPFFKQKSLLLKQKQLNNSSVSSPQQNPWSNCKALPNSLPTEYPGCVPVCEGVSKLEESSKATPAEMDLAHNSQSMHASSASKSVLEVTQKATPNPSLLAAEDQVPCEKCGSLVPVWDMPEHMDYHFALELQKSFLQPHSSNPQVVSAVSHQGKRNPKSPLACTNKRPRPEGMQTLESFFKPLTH
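Fluorescent replication assay: 50 nM final substrate added after a 15 min room-temperature compound preincubation with 10 nM enzyme. Signal taken at 0 min and again at 10 min.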
WRN inhibitor: blocks human WRN helicase. Q14191. WRN helicase unwinding, fluorescent forked duplex, kinetic. Potency, µM (doses to about 114 µM), inactives show top-dose activity change, negative = inhibition, most hits filed as inhibitors. 360,000 compounds, 0.46% hits; also: % is scaled to controls: 0 for no effect and ±100 for the full control effect; nearly all actives have a fitted effect of over 55% in size
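Enzyme (20 nM final) and test compound sit together 15 min at room temperature before substrate addition. Substrate is a single-forked duplex oligonucleotide (100 nM) labelled with fluorophore and quencher, with 2 mM ATP; helicase unwinding raises red fluorescence, read kinetically.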
FEN1 inhibitor: inhibitors of human flap endonuclease 1. 390,000 compounds, 0.35% hits. P39748. AID 588795. Recombinant FEN1 flap cleavage, fluorescence, 15 min. Potency, µM (top dose mostly 114 µM), inactives show top-dose activity change, negative = inhibition, actives largely listed as inhibitors; also: % is scaled to controls: 0 for no effect and ±100 for the full control effect; nearly all actives have a fitted effect of over 65% in size
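Enzyme 10 nM, 15 min RT preincubation with compound; start with substrate 50 nM final; reads at 0 and 15 min; qHTS titration, four-parameter Hill fit.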
POLI inh: inhibitors of human DNA polymerase iota. Pol iota fluorescent replication assay, 10 min. 390,000 compounds, 1% hits. Q9UNA4. Potency, µM (titrated, usually from 115 µM), for the others: at the top dose activity, negative = inhibition, hits mostly inhibitors. AID 588590
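Fluorescent replication assay read twice, at 0 min and 10 min after adding 50 nM (final) substrate. Enzyme (10 nM) and compounds were first incubated 15 min at room temperature; enzyme-free buffer wells were negative controls.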
Pol beta inh: blocks human DNA polymerase beta activity. P06746. Pol beta primer extension/strand displacement, fluorescence kinetic. Potency, µM (top dose mostly 114 µM), inactives show at the highest dose activity change, negative = inhibition, actives largely listed as inhibitors. 340,000 compounds, 1.3% hits. AID 485314; also: % is scaled to controls: 0 for no effect and ±100 for the full control effect
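Enzyme-only controls used 10 nM Pol beta; buffer lacking enzyme served as negative control. Compound preincubated 15 min, then 50 nM substrate added; 0 and 10 min reads at room temperature.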
Pol kappa inh: DNA polymerase kappa (human) inhibition. purified Pol kappa, fluorescent DNA synthesis assay, 10 min. Q9UBT6. AID 588579. 400,000 compounds, 0.53% hits. Potency, µM (series often up to 107 µM), for inactives: at the highest dose activity, negative = inhibition, most hits filed as inhibitors; also: % is scaled to controls: 0 for no effect and ±100 for the full control effect
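10 nM Pol kappa was preincubated with compounds for 15 min at room temperature. Reaction started with 50 nM (final) substrate. Fluorescence read kinetically at 0 and 10 min.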
Active calls of the source: *; ? = inconclusive; · = no result shown; [ ] = dose if it differs, or a comment. Only some compounds are listed: those with a hit (about 2.4% of all), similar ones and a draw of the others. Calls follow the shape of the dose curve; as a rule, active = well fitted curve in the direction sought with a large enough effect; inconclusive = small, poorly fitted or top-dose-only effect, or another doubt; inactive = no such curve, though single readings can be large; an effect the other way counts as inactive or inconclusive. Potency is read from the fitted curve at half-maximal effect.

SMILES	POLH inh	WRN inhibitor	FEN1 inhibitor	POLI inh	Pol beta inh	Pol kappa inh
COc1ccc(-c2cc(=O)[nH][nH]2)cc1OC	-17%	4%[57.1 µM]	1%	1.3µM*	37%	-3%
COc1ccc(/C=C/C(=O)c2ccc(OC)cc2OC)c(OC)c1	-14%	-12%	-11%	-9%	-20%	-6%
CCCCC(=O)OCC(=O)C1(O)Cc2c(O)c3c(c(O)c2C(OC2CC(NC(=O)C(F)(F)F)C(O)C(C)O2)C1)C(=O)c1c(OC)cccc1C3=O (stereo not given)	-22%	7.9µM*	-32%	?	·	?
c1ccc(Oc2nc(N3CCOCC3)nc(N3CCOCC3)n2)cc1	-11%	-1%	3%	-29%	89µM*	-3%
Cc1ccc(NC(=O)c2ccc(-c3nn(C)c(=O)c4ccccc34)cc2)cc1	-5%	-3%	-8%	14%	3%	4%
O=C(Nc1ccc(Cl)cc1F)c1ccc(COc2c(F)c(F)c(F)c(F)c2F)o1	20µM*	-17%	-2%	-15%	45µM*	-32%
CC/C(=C/c1ccccc1OC)c1cc(-c2ccccc2)cc2oc3ccccc3c12	·	·	-19%	12%	·	-16%
Cc1cc(NC(=O)c2cc(-c3ccco3)on2)n(-c2ccccc2)n1	-5%	-7%[11.6 µM]	-8%	89µM*	?	-27%
Cc1cccc(C)c1NC(=O)CN(CC(=O)O)CC(=O)O	·	·	·	·	·	-6%[19.4 µM]
COc1cc2c(NC3CCN(C)CC3)nc(N3CCCN(C)CC3)nc2cc1OCc1ccccc1	·	·	22µM*	-1%	·	-7%
COc1cccc(/C=C/c2nccc3ccccc23)c1OC	·	·	2%	39%	·	3%
CCOC(=O)C(=CNNc1cccc(Cl)c1)C(=O)OCC	-3%	50µM*	-11%	102%	-3%	-15%
Nn1c(SCC(=O)Nc2cc(C(F)(F)F)ccc2Cl)nncc1=O	?	?	-4%	79µM*	5%	?
CCc1nnc(NS(=O)(=O)c2ccc(N3C(=O)C4CC=C(Cl)CC4C3=O)cc2)s1 (stereo not given)	45µM*	-19%[11.6 µM]	-15%	?	27%	-17%
Cc1cc(Cl)ccc1OCC(=O)N(Cc1ccc(N(C)C)cc1)CC1CCCO1 (stereo not given)	-21%	·	-7%	7%	8%	-19%
Cc1ccccc1-n1nc2c(c1NC(=O)c1c(-c3ccccc3Cl)noc1C)CSC2	10%	-13%	?	79µM*	25%	-15%
CC(=O)Nc1ccc(C(=O)N/N=C/c2ccncc2)cc1	5%	-1%	-6%	47%	-1%	2%
CCOc1cccc(NC(=O)c2sc3nc(-c4ccc(F)cc4)ccc3c2N)c1	2%	·	0%	-9%	-2%	-1%
CCC(=O)N1c2ccccc2CC1C(=O)NCCN1CCN(c2cccc(C(F)(F)F)c2)CC1 (stereo not given)	-16%	·	-4%	31%	25%	-4%[60.1 µM]
Nc1cc([N+](=O)[O-])ccc1Nc1ccccc1	-4%	-9%	-17%	30%	-1%	-7%
CN(CC(=O)Nc1cccc(F)c1)C(=O)CSc1ccccc1F	-16%	-19%	-10%	?	45µM*	-18%
O=C1C(Cl)=C(NS(=O)(=O)c2ccc([N+](=O)[O-])cc2)C(=O)c2ccccc21	?	79µM*	-11%	?	2%	0%
NC(CO)C(=O)NNCc1ccc(O)c(O)c1O (stereo not given)	1%	-2%[11.6 µM]	20µM*	32µM*	?	2%[60.1 µM]
CC(=O)C1=C(O)C(=O)N(c2ccccn2)C1c1ccccc1[N+](=O)[O-] (stereo not given)	-3%	71µM*	3%	11%	2%	8%
CCC(CC)C1C(C#N)=C(N)Oc2cc(C)oc(=O)c21 (stereo not given)	9%	-5%	7%	-3%	-8%	-4%
SMILES	POLH inh	WRN inhibitor	FEN1 inhibitor	POLI inh	Pol beta inh	Pol kappa inh
Cc1ccccc1NC(=O)Cn1c(=O)n(Cc2ccco2)c(=O)c2cccnc21	-1%	·	?	?	?	-15%
N#Cc1nc(-c2ccc(OCc3ccccc3Cl)cc2)oc1N1CCCCCC1	·	·	0%	27%	·	-13%
CSc1ccc(/C=C2/C(C)=C(CC(=O)O)c3cc(F)ccc32)cc1	·	·	·	·	·	-3%[60.1 µM]
Fc1ccc(COc2cccc3cccnc23)cc1	-7%	4%	-5%	82%	15%	4%
COc1cccc(CNC(=O)Cc2ccc(NC(=O)C3=C(C)OCCS3)cc2)c1	?	-16%	-9%	?	22µM*	?
COc1ccc(-c2c[n+](CC(=O)c3ccccc3)c3n2CCCCC3)cc1	-15%	3%	-13%	-4%	21%	-15%
Cc1ccc(CNC(=O)CSc2ccsc2[N+](=O)[O-])cc1	-3%	-3%[57.1 µM]	4%	-4%	38%	0%
OCC1OC([S-])[C@H](O)C(O)C1O.[Au+] (stereo not given in full)	·	·	·	·	·	5µM*
CCOc1ccc(-n2c(C)cc(/C=C3/C(=N)N4C(=NC3=O)SN=C4S(C)(=O)=O)c2C)cc1	40µM*	-13%	0%	7%	?	-18%
CCCCn1c(C)cc2c(c1=O)C1O[C@](c3ccsc3)(Cc3cc(OC)c(OC)cc31)O2	·	·	·	·	3%[22.9 µM]	·
CN(C)c1ccc(C=c2c3cc(O)ccc3n3c2cc(-c2ccccc2)[n+]3C)cc1	?	18µM*	7.9µM*	50µM*	·	?
CCc1c(C)nc2cc(-c3ccc(Cl)cc3)[nH]n2c1=O	1%	4%	7%	-12%	42%	-3%
CCCC1=NN2C(=N)/C(=C\c3cc(C)n(Cc4ccccc4)c3C)C(=O)N=C2S1	-13%	-5%	-4%	20%	1%	-23%
O=C(O)CSc1c2c(nc3cc(C(=O)Nc4ccc(F)c(Cl)c4)ccc13)CCC2	?	·	-24%	50µM*	?	?
O=c1[nH]c(O)c(/C=C2\C=Nc3ccc(Br)cc32)[nH]1	?	-12%	-19%	26%	20µM*	-13%
COc1ccc(CNC(=O)c2ccc3c(c2)N(Cc2c(F)cccc2Cl)C(=O)CS3)cc1	-11%	·	10%	-2%	20%	7%
CC(C)COc1ccc(CC(=O)NO)cc1	·	·	1%	48%	·	-16%
O=C(NCCSCc1ccco1)c1ccc(=O)[nH]c1	-20%	-6%[11.6 µM]	0%	50µM*	-7%	-38%
CCc1nn(-c2ccccc2)c2nc(-c3ccc(O)cc3)c3cc(OC)c(OC)cc3c12	-16%	·	3%	26%	22%	10%
CCCCCCC(O)C/C=C/CCCCCCCC(=O)O (stereo not given)	·	·	·	·	·	-11%[19.4 µM]
Cc1ccc(S(=O)(=O)N2CN(CC3CCCO3)c3nc4ccccc4nc32)c(C)c1 (stereo not given)	-18%	-2%[11.6 µM]	-1%	71µM*	-8%	-18%
S=C(NCCc1ccccc1)N1CCN(C(c2ccccc2)c2ccccc2)CC1	-9%	-27%	-6%	-6%	89µM*	-3%

Screening data as filed in PubChem BioAssay.
